Results as given in PubChem BioAssay.
The source made the active and inactive calls.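 Rule for the calls, unless noted: active = inhibition at or above 50% at 10 µM; inactive = inhibition below 50%.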

Assays:
[1] = inhibitors of TNFa-induced NFkB p65 translocation, primary screen, imaging, HUVEC, MLSMR starter and 10KST1 sets (AID 438;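 active = inhibition above 20% together with a positive visual image hit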;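 note: compound added about 3h40 before a 20 min TNFalpha stimulation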;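 for inhibition: signal is the nuclear over cytoplasmic p65 intensity ratio per well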); details: HUVEC TNFa-induced p65 nuclear translocation; cell count: measured here: nuclei count (cytotoxicity indicator), at 2.08 µM; inhibition: at 2 µM, stronger effect = higher value, 0% TNFa-plus-vehicle, 100% no-TNFa wells
[2] = inhibitors of mutant huntingtin aggregation, primary screen, imaging, exon1htt(103Q)mCFP cells, high-content imaging (AID 483;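 active = visual image review flags a hit and inhibition of aggregation exceeds 20%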;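 note: compound exposure lasted 3 days before fixation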;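 for nuclei count: percent of the per-plate median nuclei count of sample wells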); details: exon1htt(103Q)mCFP cell line, aggregate imaging, at 2 µM; inhibition of aggregation: stronger effect = higher value; nuclei count: measured here: cell count, toxicity
[3] = inhibitors of E-selectin induction by TNFa, primary screen, imaging, HUVEC, immunofluorescence, MLSMR starter and 10KST1 sets (AID 487;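 active = visually confirmed hit in the image check and inhibition above 20%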;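 for inhibition: signal is fraction of cell area covered by stained E-selectin grains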;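 for nuclei count: 100% = median nuclei count of all wells on the same plate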); details: HUVEC TNFalpha-induced E-selectin immunofluorescence imaging, at 2 µM; inhibition: stronger effect = higher value; nuclei count: measured here: cell number, toxicity
[4] = molecular target: Voltage-gated potassium channel subunit beta-2 (Rattus norvegicus) (UniProt P62483); experiment: KvBeta enzyme negative modulators, primary screen, biochemical, NADPH fluorescence (AID 622;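 active = fluorescence slope higher than the sample average by over 3 SD, cut at about -0.22 in these data, passing the limit was not always enough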;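 note: slope of raw intensity against log time taken from 70 to 1610 s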); details: recombinant KvBeta, 4-cyanobenzaldehyde reduction, at 10 µM, stronger effect = higher value
[5] = molecular target: Voltage-gated potassium channel subunit beta-2 (Rattus norvegicus) (UniProt P62483); experiment: KvBeta positive modulators, primary screen, biochemical, NADPH fluorescence (AID 623;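 active = NADPH fluorescence slope more negative than the mean of all samples by about 3 SD, 99.7% confidence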;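 note: fluorescence intensity change per second fitted from 20 to 320 s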); details: Recombinant KvBeta, NADPH fluorescence decrease slope, 10 min; at 10 µM; stronger effect = lower value
[6] = molecular target: Alpha-2C adrenergic receptor (Homo sapiens) (UniProt P18825); experiment: modulators of alpha2C/GIRK thallium flux, primary screen, cell-based, HEK293 alpha2C/GIRK1/2 (AID 624;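 active = fluorescence slope after compound addition differing from the mean of all screened samples at 99.7% confidence, in either direction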;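 note: slope of fluorescence ratio to pre-addition baseline per second over 15 to 24 s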); details: thallium flux BTC fluorescence, at 10 µM, actives lie on both sides
[7] = inhibitors of Sendai virus-induced IRF3 signaling, primary screen, TLR/RLR signaling modifier project, cell-based, Sendai virus stimulus, luciferase, 10K MLSCN set (AID 602276); details: HEK293 RL24 IRF3 luciferase reporter, at 10 µM, stronger effect = higher value;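 note: firefly luciferase from ISG56 promoter only with Renilla not read in this screen; 0% = Sendai virus plus DMSO and 100% = medium plus DMSO without virus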
[8] = inhibitors of poly I:C-induced TLR3 signaling, primary screen, cell-based, poly I:C stimulus, luciferase, 10K MLSCN set (AID 602277;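 active = inhibition of the reporter signal at or above 50%; inactive = inhibition below 50%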); details: HEK293-TLR3 RL24 IRF3 luciferase reporter, at 10 µM, stronger effect = higher value

Sequence of Voltage-gated potassium channel subunit beta-2 (Rattus norvegicus) (P62483 whole entry, looked up): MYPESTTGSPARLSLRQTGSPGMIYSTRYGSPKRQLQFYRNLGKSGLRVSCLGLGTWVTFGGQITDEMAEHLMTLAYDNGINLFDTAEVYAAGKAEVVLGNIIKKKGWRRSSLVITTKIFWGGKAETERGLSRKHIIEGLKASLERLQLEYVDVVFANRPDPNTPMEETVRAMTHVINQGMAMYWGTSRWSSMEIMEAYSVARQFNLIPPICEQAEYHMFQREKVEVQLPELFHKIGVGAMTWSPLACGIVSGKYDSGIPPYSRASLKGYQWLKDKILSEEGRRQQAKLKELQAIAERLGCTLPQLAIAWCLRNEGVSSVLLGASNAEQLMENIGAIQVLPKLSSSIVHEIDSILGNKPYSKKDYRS
Sequence of Alpha-2C adrenergic receptor (Homo sapiens) (P18825 whole entry, looked up): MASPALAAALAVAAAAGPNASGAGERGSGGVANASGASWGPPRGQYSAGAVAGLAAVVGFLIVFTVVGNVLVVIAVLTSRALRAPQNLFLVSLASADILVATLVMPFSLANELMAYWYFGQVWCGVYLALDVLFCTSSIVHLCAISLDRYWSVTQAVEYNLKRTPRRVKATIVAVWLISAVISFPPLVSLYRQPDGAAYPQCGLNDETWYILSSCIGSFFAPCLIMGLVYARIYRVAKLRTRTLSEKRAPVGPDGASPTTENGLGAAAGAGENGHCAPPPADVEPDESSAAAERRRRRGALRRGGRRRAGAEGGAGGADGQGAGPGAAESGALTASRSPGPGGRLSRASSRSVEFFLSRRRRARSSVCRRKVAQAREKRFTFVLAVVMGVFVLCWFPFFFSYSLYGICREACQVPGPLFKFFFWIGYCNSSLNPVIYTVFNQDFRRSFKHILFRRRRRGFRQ

For `O=C(Nc1ncc(Br)s1)C1CCCN1S(=O)(=O)c1cccc2cccnc12` (configuration not stated), the cell count [1] was 674, the inhibition [1] was 0.6% (inactive) and the inhibition of aggregation [2] was 39.7% (inactive). For the same compound, the nuclei count [2] was 88.6%, the inhibition [3] was -12.1% (inactive) and the nuclei count [3] was 105%. The fluorescence slope [4] was -0.583 (inactive), the NADPH fluorescence slope [5] was -2.2e-05 (inactive) and the slope [6] was 0.00689 (inactive). The inhibition [7] was 4.87% (inactive) and the inhibition [8] was 36.5% (inactive).

For `Cc1cc2ccccn2c1C(=O)c1ccncc1`, the cell count [1] was 602, the inhibition [1] was -0.6% (inactive) and the inhibition of aggregation [2] was 11.7% (inactive). For the same compound, the nuclei count [2] was 77.4%, the inhibition [3] was -1.7% (inactive) and the nuclei count [3] was 111%. The fluorescence slope [4] was -0.62 (inactive), the NADPH fluorescence slope [5] was 9.9e-07 (inactive) and the slope [6] was 0.00577 (inactive). The inhibition [7] was 11% (inactive) and the inhibition [8] was -0.108% (inactive).

For `N#Cc1cc2c(nc1SCC(=O)N1CCCCC1)CCCC2`, the cell count [1] was 220, the inhibition [1] was 5.5% (inactive) and the inhibition of aggregation [2] was 0.1% (inactive). For the same compound, the nuclei count [2] was 90.1%, the inhibition [3] was -46% (inactive) and the nuclei count [3] was 98.7%. The fluorescence slope [4] was -0.473 (inactive), the NADPH fluorescence slope [5] was 4.2e-05 (inactive) and the slope [6] was 0.00388 (inactive). The inhibition [7] was -26.1% (inactive) and the inhibition [8] was -20.2% (inactive).

With `N#CCCN1CCN(S(=O)(=O)c2ccc(S(=O)(=O)NC3CCCC3)cc2)CC1` the cell count [1] was 689, the inhibition [1] was -10% (inactive) and the inhibition of aggregation [2] was -6.8% (inactive). For the same compound, the nuclei count [2] was 126%, the inhibition [3] was -2.1% (inactive) and the nuclei count [3] was 126%. For the same compound, the fluorescence slope [4] was -0.624 (inactive), the NADPH fluorescence slope [5] was -3.6e-05 (inactive) and the slope [6] was 0.00706 (inactive). For the same compound, the inhibition [7] was -1.55% (inactive) and the inhibition [8] was 28.4% (inactive).

In the case of `Cc1cc(C)c2c(n1)nn1c(C3CC3)cc(C(F)(F)F)nc21`, the cell count [1] is reported as 631, the inhibition [1] is reported as -2% (inactive) and the inhibition of aggregation [2] is reported as 1.3% (inactive). The nuclei count [2] was 92.2%, the inhibition [3] was -11.4% (inactive) and the nuclei count [3] was 123%. For the same compound, the fluorescence slope [4] was -0.315 (inactive), the NADPH fluorescence slope [5] was 2.7e-06 (inactive) and the slope [6] was 0.00594 (inactive). For the same compound, the inhibition [7] was 8.22% (inactive) and the inhibition [8] was 17.3% (inactive).

With `CCCCc1nccn1CCn1ccnc1CCCC` the cell count [1] was 514, the inhibition [1] was -5% (inactive) and the inhibition of aggregation [2] was 53.1% (active). The nuclei count [2] was 75%, the inhibition [3] was -75% (inactive) and the nuclei count [3] was 108%. The fluorescence slope [4] was -0.489 (inactive), the NADPH fluorescence slope [5] was 1.9e-05 (inactive) and the slope [6] was 0.00472 (inactive). For the same compound, the inhibition [7] was 26.7% (inactive) and the inhibition [8] was 25.7% (inactive).

In the case of `O=C(CSc1nnc2ccccn12)NCCN1C(=O)CSC1=O`, the cell count [1] is reported as 701, the inhibition [1] is reported as -2.8% (inactive) and the inhibition of aggregation [2] is reported as -2.4% (inactive). For the same compound, the nuclei count [2] was 94.1%, the inhibition [3] was -218% (inactive) and the nuclei count [3] was 130%. For the same compound, the fluorescence slope [4] was -0.608 (inactive), the NADPH fluorescence slope [5] was -5.5e-06 (inactive) and the slope [6] was 0.00611 (inactive). For the same compound, the inhibition [7] was 7.75% (inactive) and the inhibition [8] was 2.81% (inactive).
